The values that follow come from PubChem BioAssay (Tox21).

Records with an inconclusive call do not appear. The source made the active and inactive calls. Unless noted, calls follow the shape of the dose curve; as a rule, active = well fitted curve in the direction sought with a large enough effect in the repeat runs; inconclusive = weak or mixed curves; inactive = no such curve, though single readings can be large; an effect the other way counts as inactive or inconclusive.

The nature of test [1]: qHTS assay to identify small molecule antagonists of the glucocorticoid receptor (GR) signaling pathway - cell viability counter screen (AID 720693). Also: nearly all actives have a fitted effect of over 55% in size.
Test [2] in a line: qHTS assay for identifying genotoxic compounds that show differential cytotoxicity against isogenic chicken DT40 cell lines with known DNA damage response pathways - wild type cell line (AID 743012). Also: nearly all actives have a fitted effect of over 60% in size. Also: potency is read from the fitted curve at half-maximal effect. The essentials:
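300 wt DT40 cells/well; cpd (DMSO) pintool-transferred after ~0.5 h at 37 C/5% CO2; 40 h incubation; CellTiter-Glo added, 30 min RT; luminescence read.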
(qHTS replaces the single test concentration by a dilution series.)

Test [3] is described as follows: qHTS assay for identifying genotoxic compounds that show differential cytotoxicity against isogenic chicken DT40 cell lines with known DNA damage response pathways - Rev3 mutant cell line (AID 743014). Also: nearly all actives have a fitted effect of over 55% in size.
Test [4] can be described thus: qHTS assay for identifying genotoxic compounds that show differential cytotoxicity against isogenic chicken DT40 cell lines with known DNA damage response pathways - Rad54/Ku70 mutant cell line (AID 743015). Also: nearly all actives have a fitted effect of over 60% in size.
Test [5] in a line: qHTS assay to identify small molecule antagonists of the androgen receptor (AR) signaling pathway - cell viability counter screen (AID 743033; also: nearly all actives have a fitted effect of over 45% in size).
Test [6] can be described thus: qHTS assay to identify small molecule antagonists of the androgen receptor (AR) signaling pathway using the MDA cell line - cell viability counter screen (AID 743041; also: nearly all actives have a fitted effect of over 45% in size). The essentials: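 Cytotoxicity counter screen: MDA-kb2 AR-luc cells, compound + R1881, 16 h, 37C, 0% CO2; CellTiter-Fluor added at 15.5 h, fluorescence read after 30 min.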
Test [7] in a line: qHTS assay to identify small molecule antagonists of the thyroid receptor (TR) signaling pathway (AID 743065). Also: series mostly up to about 70 µM; nearly all actives have a fitted effect of over 55% in size. The essentials: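 GH3.TRE-Luc rat pituitary cells (two TREs driving luciferase) were dosed with compound, then stimulated with 1 nM T3 (final) for 23.5 h at 37 C. ONE-Glo luminescence was the read-out, with CellTiter-Fluor fluorescence as the cytotoxicity counter-screen.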

Test [8] relates to thyroid hormone receptor (rat, GH3 cells). The test is described as follows: qHTS assay to identify small molecule agonists of the thyroid receptor (TR) signaling pathway (AID 743066; calls by dose curve).
Test [9] in a line: qHTS assay to identify small molecule antagonists of the estrogen receptor alpha (ER-alpha) signaling pathway - cell viability counter screen (AID 743074; calls by dose curve;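 also: HEK293 cells carrying ER-alpha-UAS-bla reporter stimulated with 17beta-estradiol; nearly all actives have a fitted effect of over 45% in size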).
Test [10] is described as follows: qHTS assay to identify small molecule antagonists of the estrogen receptor alpha (ER-alpha) signaling pathway using the BG1 cell line - cell viability counter screen (AID 743081).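 Also: compound given together with 17beta-estradiol as the ER stimulus; series mostly up to about 70 µM; nearly all actives have a fitted effect of over 45% in size.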
In test [11] the target is Aromatase (Homo sapiens) (UniProt P11511). Nature of the test: qHTS assay to identify aromatase inhibitors (AID 743083). Also: series mostly up to about 70 µM; nearly all actives have a fitted effect of over 55% in size.
Chain of Aromatase (Homo sapiens) (P11511 whole entry, looked up): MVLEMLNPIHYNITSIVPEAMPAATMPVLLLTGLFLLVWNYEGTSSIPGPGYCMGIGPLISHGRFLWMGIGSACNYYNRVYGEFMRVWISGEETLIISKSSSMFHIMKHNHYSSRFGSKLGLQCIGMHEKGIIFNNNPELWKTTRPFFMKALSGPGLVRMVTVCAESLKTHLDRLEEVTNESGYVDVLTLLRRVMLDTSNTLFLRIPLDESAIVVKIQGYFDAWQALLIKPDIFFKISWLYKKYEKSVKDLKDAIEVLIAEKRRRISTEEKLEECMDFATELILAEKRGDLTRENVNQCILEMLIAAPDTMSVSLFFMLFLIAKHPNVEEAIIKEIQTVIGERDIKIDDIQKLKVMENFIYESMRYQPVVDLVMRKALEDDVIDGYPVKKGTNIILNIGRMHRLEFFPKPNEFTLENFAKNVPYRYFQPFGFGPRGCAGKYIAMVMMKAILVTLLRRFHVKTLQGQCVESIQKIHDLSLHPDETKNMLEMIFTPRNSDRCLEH
Test [12] is described as follows: qHTS assay to identify small molecule antagonists of the thyroid receptor (TR) signaling pathway - cell viability counter screen (AID 743064). Also: nearly all actives have a fitted effect of over 50% in size. In outline:
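Viability of T3-stimulated (1 nM final) GH3.TRE-Luc cells is measured by CellTiter-Fluor fluorescence after 23.5 h compound exposure at 37 °C plus 30 min reagent incubation.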

Test [13] addresses Estrogen receptor (Homo sapiens) (UniProt P03372). Nature of the test: qHTS assay to identify small molecule antagonists of the estrogen receptor alpha (ER-alpha) signaling pathway (AID 743069; active = well fitted curve in the direction sought with a large enough effect in the signal ratio in the repeat runs, not every such curve was filed as active; the % refers to the signal ratio). In outline:
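Beta-lactamase FRET fluorescence is read after 2 hr at room temperature with LiveBLAzer B/G substrate. Before that, ER-alpha-bla HEK293 cells sit 4 hr after plating, then receive compound plus 17beta-estradiol and incubate 18 hr at 37C.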

The target is the same in test [14]. Nature of the test: qHTS assay to identify small molecule agonists of the estrogen receptor alpha (ER-alpha) signaling pathway (AID 743075; calls by dose curve;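 also: HEK293 GripTite cells with ER-alpha and UAS-driven beta-lactamase reporter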).
The target is the same in test [15]. Nature of the test: qHTS assay to identify small molecule agonists of the estrogen receptor alpha (ER-alpha) signaling pathway using the BG1 cell line (AID 743079). Also: nearly all actives have a fitted effect of over 20% in size.
Test [16] in a line: qHTS assay to identify small molecule antagonists of the estrogen receptor alpha (ER-alpha) signaling pathway using the BG1 cell line (AID 743080; calls by dose curve; also: series mostly up to about 70 µM; nearly all actives have a fitted effect of over 25% in size). In outline:
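Antagonist mode: compounds in DMSO were pinned onto BG1-Luc-4E2 cells alongside 17beta-estradiol agonist, incubated 21.5 h, and ERE-driven luciferase measured with ONE-Glo. Cytotoxicity was multiplexed using CellTiter-Fluor fluorescence.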

Test [17] concerns the target Androgen receptor (Homo sapiens) (UniProt P10275). The test is described as follows: qHTS assay to identify small molecule agonists of the androgen receptor (AR) signaling pathway (AID 743036; active = well fitted activation curve with a large enough effect in the signal ratio in the repeat runs, with a control signal flat, not every such curve was filed as active; the % refers to the signal ratio). In outline: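 Screening used 2,000 AR-bla HEK293 cells per well, treated 16 h at 37C with test compounds in DMSO alongside positive and DMSO-only controls; beta-lactamase activity was then read by LiveBLAzer B/G FRET fluorescence after 2 h at room temperature.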

Test [18] has the same target. Nature of the test: qHTS assay to identify small molecule agonists of the androgen receptor (AR) signaling pathway using the MDA cell line (AID 743040; also: nearly all actives have a fitted effect of over 20% in size). The essentials:
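Luciferase read-out, ONE-Glo, 30 min RT. Cells: MDA-kb2 AR-luc, MMTV promoter with AR and GR response elements. Compound exposure 16 h, 37C, 0% CO2, after 5 h pre-incubation. qHTS agonist mode.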

For test [19] the target is unchanged. Nature of the test: qHTS assay to identify small molecule antagonists of the androgen receptor (AR) signaling pathway using the MDA cell line (AID 743042; also: nearly all actives have a fitted effect of over 55% in size). In outline: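 MDA-kb2 breast carcinoma cells carrying MMTV-luciferase (AR/GR responsive) were co-treated with compounds and the agonist R1881 for 16 h at 37C. Inhibition read as ONE-Glo luminescence; CellTiter-Fluor fluorescence measured in parallel for cytotoxicity.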

Chain of Estrogen receptor (Homo sapiens) (P03372 whole entry, looked up): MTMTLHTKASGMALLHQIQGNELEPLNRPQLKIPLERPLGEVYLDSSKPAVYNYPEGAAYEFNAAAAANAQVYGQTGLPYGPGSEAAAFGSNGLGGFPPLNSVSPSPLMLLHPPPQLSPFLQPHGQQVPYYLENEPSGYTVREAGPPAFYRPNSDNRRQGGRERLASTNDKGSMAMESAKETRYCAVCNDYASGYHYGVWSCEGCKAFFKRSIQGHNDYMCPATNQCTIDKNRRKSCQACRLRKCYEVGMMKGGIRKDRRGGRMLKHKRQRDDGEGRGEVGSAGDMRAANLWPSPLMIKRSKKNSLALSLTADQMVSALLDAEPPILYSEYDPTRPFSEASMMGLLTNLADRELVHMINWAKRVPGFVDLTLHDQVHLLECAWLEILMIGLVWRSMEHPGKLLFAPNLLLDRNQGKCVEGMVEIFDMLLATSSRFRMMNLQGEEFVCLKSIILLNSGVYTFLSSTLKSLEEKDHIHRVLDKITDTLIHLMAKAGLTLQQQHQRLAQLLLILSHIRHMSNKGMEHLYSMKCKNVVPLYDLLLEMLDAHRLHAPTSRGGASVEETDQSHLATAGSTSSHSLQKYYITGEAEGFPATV
Chain of Androgen receptor (Homo sapiens) (P10275 whole entry, looked up): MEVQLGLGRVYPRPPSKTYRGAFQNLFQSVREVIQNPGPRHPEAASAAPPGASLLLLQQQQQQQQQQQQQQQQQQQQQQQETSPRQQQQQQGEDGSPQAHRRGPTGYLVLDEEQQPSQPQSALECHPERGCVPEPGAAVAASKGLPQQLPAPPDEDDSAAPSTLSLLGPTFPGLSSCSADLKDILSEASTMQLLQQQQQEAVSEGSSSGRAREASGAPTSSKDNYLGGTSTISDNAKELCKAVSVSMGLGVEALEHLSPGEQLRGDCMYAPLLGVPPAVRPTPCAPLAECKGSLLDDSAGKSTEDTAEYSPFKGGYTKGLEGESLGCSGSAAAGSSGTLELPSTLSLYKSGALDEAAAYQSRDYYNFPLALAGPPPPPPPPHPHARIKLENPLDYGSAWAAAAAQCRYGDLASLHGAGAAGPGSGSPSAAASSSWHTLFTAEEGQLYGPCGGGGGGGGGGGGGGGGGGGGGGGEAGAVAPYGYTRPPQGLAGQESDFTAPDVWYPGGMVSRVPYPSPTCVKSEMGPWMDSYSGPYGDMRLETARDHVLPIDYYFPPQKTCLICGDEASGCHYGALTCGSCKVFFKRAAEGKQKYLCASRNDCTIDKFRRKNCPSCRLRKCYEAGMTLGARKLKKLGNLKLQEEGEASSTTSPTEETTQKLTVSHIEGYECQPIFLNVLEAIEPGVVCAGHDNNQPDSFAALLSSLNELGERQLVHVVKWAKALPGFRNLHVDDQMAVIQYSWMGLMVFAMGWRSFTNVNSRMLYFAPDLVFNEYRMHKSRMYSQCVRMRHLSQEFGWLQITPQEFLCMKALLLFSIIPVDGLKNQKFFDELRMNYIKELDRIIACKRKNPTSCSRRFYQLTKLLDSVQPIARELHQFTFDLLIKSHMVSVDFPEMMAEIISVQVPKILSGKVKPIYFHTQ

As for `CC(C)CCCC(C)CCCC(C)CCCCC(C)CCCC(C)CCCC(C)C` (configuration not stated), the molecule was called inactive in test [1], in test [5], in test [9] and in test [10]. The Potency result in test [2], in test [3], in [4], in test [6], in test [7] and in [8] was “inactive” in each case. Further, the Potency result in test [11] was “inactive”.
For the molecule `N#CC1(O)CCCCC1`, the molecule was called inactive in [1], in [5], in [9] and in test [10]. Further, the Potency result in test [2], in [3], in test [4], in test [6], in test [12] and in test [7] was “inactive” each time. In addition, in [8], the Potency entry is “inactive”.
Take `C1=C\CC/C=C\CC/C=C\CC/1`: the outcome in test [1], in test [5], in test [9] and in test [10] was inactive. In addition, the Potency entry in test [2], in test [3], in test [4], in test [6], in [7] and in test [8] was “inactive” throughout. Also, in [11], the Potency entry is “inactive”.
With `COC(C(=O)O)c1ccccc1` (configuration not stated), the outcome in test [1], in test [5] and in test [10] was inactive. Also, the Potency entry in [2], in test [3], in [4], in test [6], in test [12] and in test [7] was “inactive” each time. Besides, the Potency result in test [8] and in [11] was “inactive” throughout.
Turning to `CC(C)(C)N(CCO)CCO`, the molecule was called inactive in [1], in test [5], in [9] and in test [10]. In addition, the Potency result in test [2], in [3], in [4], in test [6], in [7] and in [8] was “inactive” each time. Also, the Potency result in [13], in [14], in [15], in test [16] and in test [11] was “inactive” each time.
For `CSc1ccc(C=O)cc1`, the molecule was called inactive in [1], in [5], in test [9] and in [10]. Moreover, the Potency entry in [2], in [3], in test [4], in test [6], in test [12] and in test [7] was “inactive” each time. Moreover, the Potency entry in test [8] and in [11] was “inactive” throughout.
On to `OC1OC[C@@H](O)[C@H](O)[C@H]1O` (some centres not stated), for which the molecule was called inactive in test [1], in test [5] and in test [10]. The Potency entry in [2], in [3], in test [4], in test [6], in test [12] and in test [7] was “inactive” in each case. Besides, the Potency entry in [8] and in test [11] was “inactive” throughout.
Consider `CC(C)c1cccc(O)c1`, for which the result in test [1], in test [5], in [9] and in test [10] was inactive. For the same molecule, the Potency entry in test [2], in [3], in test [4], in test [6], in test [7] and in test [8] was “inactive” each time. Also, the Potency result in test [13], in [14], in test [15], in test [16] and in test [11] was “inactive” throughout.
Regarding `CCC(C)OC(=O)N1CCCCC1CCO` (configuration not stated), the result in test [1], in test [5], in [9] and in test [10] was inactive. For the same molecule, the Potency result in test [2], in [3], in [4], in test [6], in [12] and in test [7] was “inactive” in each case. For the same molecule, the Potency result in test [8] and in [11] was “inactive” in each case.
Take `CC(=O)NC(Cc1ccccc1)C(=O)O` (configuration not stated): the call in test [1], in test [5], in test [9] and in test [10] was inactive. The Potency entry in test [2], in test [3], in test [4], in test [6], in test [7] and in test [8] was “inactive” in each case. Besides, the Potency result in [13], in test [14], in [15], in test [16] and in [11] was “inactive” throughout.
As for `CCCCCCC(CCCCCCCCCCC(=O)OCC(COC(C)=O)OC(C)=O)OC(C)=O` (configuration not stated), the call in test [1], in test [5], in test [9] and in test [10] was inactive. Besides, the Potency entry in [2], in test [3], in test [4], in test [6], in [7] and in test [8] was “inactive” each time. In addition, the Potency entry in [13], in test [14], in [15], in test [16] and in test [11] was “inactive” in each case.
For `Nc1cc(N)cc(C(=O)O)c1`, the molecule was called inactive in test [1], in [5], in test [9] and in test [10]. Further, the Potency entry in [2], in [3], in test [4], in test [6], in test [7] and in [8] was “inactive” throughout. Moreover, the Potency result in test [13], in test [14], in test [15], in test [16] and in test [11] was “inactive” in each case.
Consider `CCC(C(=O)NC(N)=O)c1ccccc1` (configuration not stated), for which the call in [1], in test [5], in test [9] and in [10] was inactive. Moreover, the Potency result in test [2], in test [3], in test [4], in test [6], in [7] and in [8] was “inactive” throughout. Moreover, the Potency entry in test [13], in test [14], in [15], in [16] and in [11] was “inactive” in each case.
Take `OC/C=C/c1ccccc1`: the molecule was classed as inactive in test [1], in test [5], in test [9] and in test [10]. Besides, the Potency result in test [2], in test [3], in test [4], in test [6], in test [7] and in test [8] was “inactive” throughout. The Potency entry in test [11] was “inactive”.
As for `NS(=O)(=O)c1cc(C2(O)NC(=O)c3ccccc32)ccc1Cl` (configuration not stated), the molecule was classed as inactive in test [1], in test [5], in test [9] and in test [10]. Besides, the Potency result in test [2], in test [3], in test [4], in [6], in test [7] and in test [8] was “inactive” each time. For the same molecule, in [11], the Potency entry is “inactive”.
In the case of `CC(C=O)Cc1ccc(C(C)C)cc1` (configuration not stated), the result in test [1], in test [5], in test [9] and in test [10] was inactive. Further, the Potency entry in test [2], in test [3], in test [4], in test [6], in [12] and in test [7] was “inactive” throughout. Besides, the Potency result in test [8] and in [11] was “inactive” each time.
With `CC(=O)c1ccc(C)cc1`, the call in test [1], in [5], in test [9] and in test [10] was inactive. For the same molecule, the Potency result in [2], in test [3], in test [4], in test [6], in test [13] and in test [14] was “inactive” each time. The Potency entry in [15], in test [16] and in [11] was “inactive” each time.
Take `CC(C)(O)Cc1ccccc1`: the molecule was classed as inactive in test [1], in test [5], in [9] and in test [10]. The Potency result in test [2], in [3], in [4], in test [12], in test [7] and in [8] was “inactive” throughout. Also, the Potency entry in test [13], in test [14], in test [15], in test [16] and in test [11] was “inactive” throughout.
For `CCCOc1ccccc1-c1nc2n[nH]nc2c(=O)[nH]1`, the molecule was classed as inactive in test [1], in test [5], in test [9] and in [10]. Also, the Potency entry in test [2], in test [6], in [12], in [7], in test [8] and in test [13] was “inactive” throughout. The Potency result in [14], in test [15], in test [16] and in [11] was “inactive” each time.
Consider `COC[C@H](c1ccc(C(F)(F)F)cc1)N1CCN(C2(C)CCN(C(=O)c3c(C)ncnc3C)CC2)C[C@H]1C`, for which the call in [1], in test [5] and in [9] was inactive. Further, the Potency in [2] was 29.8 µM (active). Moreover, the Potency result in test [4], in test [12], in test [7], in [8], in [13] and in [14] was “inactive” in each case. In addition, the Potency entry in test [15] and in test [16] was “inactive” each time.
Take `CCCCCN(CCCCC)C(=O)C(CCC(=O)O)NC(=O)c1ccc(Cl)c(Cl)c1` (configuration not stated): the result in [1], in [5], in test [17], in test [19], in [9] and in test [10] was inactive. Besides, the Potency result in test [2], in [4], in test [18], in [12], in test [7] and in [8] was “inactive” throughout. For the same molecule, the Potency result in test [14], in test [16] and in test [11] was “inactive” each time.
